Results on eleven compounds are retold here after ChEMBL document CHEMBL3988442, “University of Dundee, Small-Polar-MMV Screening Library” (2021).

Common to all, as to set-up: scale not given: direction of the effect not stated beside the values
The target in test [1] is Protein translocase subunit SecA (Escherichia coli (strain K12)) (UniProt P10408). Kind of test: Assay to Identify E. coli SecA ATPase Inhibitors. In kind it is functional. To be noted: 30 µM.
Test [2] has as its target T1, Ubiquitin-activating enzyme e1, putative (Leishmania donovani (strain BPK282A1)) (UniProt E9BSI1).
T1 sequence (whole entry): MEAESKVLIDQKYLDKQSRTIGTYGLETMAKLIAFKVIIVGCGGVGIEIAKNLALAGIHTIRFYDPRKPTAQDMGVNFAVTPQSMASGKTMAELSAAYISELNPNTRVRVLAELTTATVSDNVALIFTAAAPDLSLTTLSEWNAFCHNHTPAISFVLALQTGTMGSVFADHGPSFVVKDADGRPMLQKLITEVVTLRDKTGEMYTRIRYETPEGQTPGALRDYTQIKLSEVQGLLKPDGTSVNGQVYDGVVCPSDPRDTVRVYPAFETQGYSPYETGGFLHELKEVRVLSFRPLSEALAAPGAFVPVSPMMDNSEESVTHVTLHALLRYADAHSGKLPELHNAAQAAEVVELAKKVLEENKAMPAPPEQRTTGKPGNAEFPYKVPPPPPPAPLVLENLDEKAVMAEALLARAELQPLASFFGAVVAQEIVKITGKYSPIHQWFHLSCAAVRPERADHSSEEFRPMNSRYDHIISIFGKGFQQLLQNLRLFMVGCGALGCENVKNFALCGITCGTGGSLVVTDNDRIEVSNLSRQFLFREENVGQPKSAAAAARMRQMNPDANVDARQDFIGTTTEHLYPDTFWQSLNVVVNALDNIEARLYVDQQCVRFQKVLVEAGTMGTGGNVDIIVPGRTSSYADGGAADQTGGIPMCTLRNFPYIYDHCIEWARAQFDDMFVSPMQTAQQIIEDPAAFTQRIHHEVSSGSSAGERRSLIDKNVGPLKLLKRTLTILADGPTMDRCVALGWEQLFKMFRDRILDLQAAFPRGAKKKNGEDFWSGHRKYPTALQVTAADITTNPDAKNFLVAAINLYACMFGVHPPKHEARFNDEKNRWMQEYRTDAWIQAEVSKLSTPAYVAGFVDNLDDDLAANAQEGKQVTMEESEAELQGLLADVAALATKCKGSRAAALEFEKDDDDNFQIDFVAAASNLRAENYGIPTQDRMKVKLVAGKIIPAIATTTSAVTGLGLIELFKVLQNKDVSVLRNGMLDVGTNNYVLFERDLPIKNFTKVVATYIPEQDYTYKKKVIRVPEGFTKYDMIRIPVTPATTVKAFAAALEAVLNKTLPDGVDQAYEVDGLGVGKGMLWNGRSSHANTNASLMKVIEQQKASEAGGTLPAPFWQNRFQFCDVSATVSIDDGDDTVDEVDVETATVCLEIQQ
Kind of test: Leishmania donovani Ubiquitin Activating Enzyme (LdE1). Type of test: functional. To be noted: 30 µM.

Test [3] deals with Sialic acid-binding Ig-like lectin 9 (Homo sapiens) (UniProt Q9Y336). Kind of test: Hs-Siglec9 ALPHAscreen SOP 20170721. To be noted: 10 µM.
The test system of another test is Trypanosoma cruzi. Kind of test: Trypanosoma cruzi phosphomannomutase and mannose-1-phosphate guanylyltransferase assay. In kind it is functional. The settings on record: 10 µM.
Test [4] deals with T2, Arginase-2, mitochondrial (Homo sapiens) (UniProt P78540).
T2 sequence (whole entry): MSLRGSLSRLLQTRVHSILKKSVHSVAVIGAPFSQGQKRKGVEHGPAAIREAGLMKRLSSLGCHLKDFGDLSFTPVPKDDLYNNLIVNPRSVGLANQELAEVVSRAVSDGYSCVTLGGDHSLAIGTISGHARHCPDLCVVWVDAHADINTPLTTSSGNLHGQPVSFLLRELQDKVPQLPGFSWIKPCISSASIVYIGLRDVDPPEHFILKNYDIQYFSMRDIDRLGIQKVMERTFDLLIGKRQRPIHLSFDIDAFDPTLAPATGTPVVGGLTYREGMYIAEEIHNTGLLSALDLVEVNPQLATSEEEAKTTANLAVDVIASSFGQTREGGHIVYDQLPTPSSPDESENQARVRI
Kind of test: in vitro enzyme assay to detect the production of urea directly proportional to the activity of Arginase II. Also: in the data most compounds retested in dose-response had high values. Type of test: functional. The settings on record: 33.3 µM.

The target of test [5] is T3, Proteasome subunit beta (Trypanosoma cruzi) (UniProt O96673).
T3 sequence (whole entry): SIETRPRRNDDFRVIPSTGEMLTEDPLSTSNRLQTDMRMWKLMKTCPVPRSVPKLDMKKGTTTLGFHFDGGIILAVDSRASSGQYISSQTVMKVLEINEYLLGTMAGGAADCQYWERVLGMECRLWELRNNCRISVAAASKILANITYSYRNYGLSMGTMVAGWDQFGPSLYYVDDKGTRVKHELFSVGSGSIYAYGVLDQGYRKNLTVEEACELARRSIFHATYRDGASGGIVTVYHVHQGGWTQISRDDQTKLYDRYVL
Kind of test: Trypanosoma cruzi proteasome chymotrypsin-like activity (TcProtChymo) assay. Also: in the data most compounds retested in dose-response had high values. Type of test: functional. To be noted: 9.37 µM.

For a further test, the species on record is Homo sapiens. Kind of test: To identify inhibition of the IFN signalling (Jak-Stat) pathway via expression of an eGFP reporter gene under the control of an IFN-stimulated response element (ISRE) containing MxA promoter. In kind it is functional. To be noted: 30 µM.
In test [6] the target is T4, Tyrosyl-tRNA synthetase, putative (Trypanosoma cruzi (strain CL Brener)) (UniProt Q4DSP6).
T4 sequence (whole entry): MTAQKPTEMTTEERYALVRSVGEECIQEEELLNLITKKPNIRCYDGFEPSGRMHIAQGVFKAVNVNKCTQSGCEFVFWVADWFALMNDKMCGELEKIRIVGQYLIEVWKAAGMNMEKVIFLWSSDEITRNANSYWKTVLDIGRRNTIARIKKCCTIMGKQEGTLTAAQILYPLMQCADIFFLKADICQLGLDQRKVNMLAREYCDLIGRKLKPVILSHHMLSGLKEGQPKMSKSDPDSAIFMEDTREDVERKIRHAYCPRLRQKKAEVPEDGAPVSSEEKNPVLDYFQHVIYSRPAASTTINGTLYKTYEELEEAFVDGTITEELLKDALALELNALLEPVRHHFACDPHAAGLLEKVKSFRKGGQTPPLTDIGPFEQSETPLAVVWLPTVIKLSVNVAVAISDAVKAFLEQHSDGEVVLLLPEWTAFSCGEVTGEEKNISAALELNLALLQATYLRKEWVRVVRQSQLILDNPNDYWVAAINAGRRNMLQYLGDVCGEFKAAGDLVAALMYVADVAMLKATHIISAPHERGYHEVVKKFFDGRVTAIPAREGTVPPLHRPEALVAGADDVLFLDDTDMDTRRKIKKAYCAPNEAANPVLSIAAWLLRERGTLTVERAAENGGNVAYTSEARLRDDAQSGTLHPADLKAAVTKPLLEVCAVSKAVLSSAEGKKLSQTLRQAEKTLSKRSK
Kind of test: Trypanosoma cruzi tyrosyl tRNA synthetase (TcYRS) _High Tyrosine SOP. Also: in the data most compounds retested in dose-response had high values. Type of test: functional. To be noted: 30 µM.

Test [7] addresses T4, Tyrosyl-tRNA synthetase, putative (Trypanosoma cruzi (strain CL Brener)). Kind of test: Trypanosoma cruzi tyrosyl tRNA synthetase (TcYRS) SOP. In kind it is functional. To be noted: 30 µM.
Test [8] addresses Chromo domain-containing protein 1 (Saccharomyces cerevisiae (strain ATCC 204508 / S288c) (Baker's yeast)) (UniProt P32657). Kind of test: ScCHD-1 Enzyme Inhibition Assay. Also: in the data most compounds retested in dose-response had high values. Type of test: functional. The settings on record: 30 µM.

Molecules are shown by their SMILES. For some assays here: Entries with a potency or affinity are not part of this list.

Chain of Sialic acid-binding Ig-like lectin 9 (Homo sapiens) (Q9Y336 whole entry): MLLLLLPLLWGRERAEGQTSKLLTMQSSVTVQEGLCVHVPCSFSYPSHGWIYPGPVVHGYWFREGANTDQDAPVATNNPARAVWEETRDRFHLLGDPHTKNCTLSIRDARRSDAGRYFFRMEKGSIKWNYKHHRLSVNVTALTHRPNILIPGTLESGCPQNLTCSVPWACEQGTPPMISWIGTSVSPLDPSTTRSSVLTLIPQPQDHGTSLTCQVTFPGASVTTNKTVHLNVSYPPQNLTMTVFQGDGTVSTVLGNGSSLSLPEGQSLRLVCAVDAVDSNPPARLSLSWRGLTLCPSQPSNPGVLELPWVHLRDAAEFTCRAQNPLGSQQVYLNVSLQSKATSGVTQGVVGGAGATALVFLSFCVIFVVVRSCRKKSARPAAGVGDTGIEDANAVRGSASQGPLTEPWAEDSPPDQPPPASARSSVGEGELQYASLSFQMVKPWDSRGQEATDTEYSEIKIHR
Chain of Protein translocase subunit SecA (Escherichia coli (strain K12)) (P10408 whole entry): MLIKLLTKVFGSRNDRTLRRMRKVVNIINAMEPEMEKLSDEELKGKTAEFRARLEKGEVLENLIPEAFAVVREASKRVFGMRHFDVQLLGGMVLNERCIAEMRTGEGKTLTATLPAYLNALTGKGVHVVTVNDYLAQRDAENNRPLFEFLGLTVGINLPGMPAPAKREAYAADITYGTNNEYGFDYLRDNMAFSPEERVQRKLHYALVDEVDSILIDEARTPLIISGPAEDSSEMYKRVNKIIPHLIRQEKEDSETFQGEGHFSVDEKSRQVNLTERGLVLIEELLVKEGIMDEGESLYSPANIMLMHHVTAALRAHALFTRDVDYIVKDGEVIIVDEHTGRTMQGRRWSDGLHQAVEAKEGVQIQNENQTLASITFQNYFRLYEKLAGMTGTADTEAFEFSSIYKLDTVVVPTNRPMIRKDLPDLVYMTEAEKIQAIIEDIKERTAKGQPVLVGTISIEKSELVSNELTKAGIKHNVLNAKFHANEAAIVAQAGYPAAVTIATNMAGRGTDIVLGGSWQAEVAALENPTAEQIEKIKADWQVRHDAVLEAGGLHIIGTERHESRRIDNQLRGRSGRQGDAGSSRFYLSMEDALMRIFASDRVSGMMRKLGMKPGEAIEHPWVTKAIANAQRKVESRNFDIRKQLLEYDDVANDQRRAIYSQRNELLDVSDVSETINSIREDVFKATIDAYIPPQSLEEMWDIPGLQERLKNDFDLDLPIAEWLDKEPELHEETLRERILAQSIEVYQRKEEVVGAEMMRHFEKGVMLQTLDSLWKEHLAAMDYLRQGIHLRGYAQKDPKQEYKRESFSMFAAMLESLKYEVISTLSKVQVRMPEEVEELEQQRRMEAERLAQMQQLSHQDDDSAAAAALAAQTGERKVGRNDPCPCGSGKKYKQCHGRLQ
Chain of Chromo domain-containing protein 1 (Saccharomyces cerevisiae (strain ATCC 204508 / S288c) (Baker's yeast)) (P32657 whole entry, the tested form may be a part): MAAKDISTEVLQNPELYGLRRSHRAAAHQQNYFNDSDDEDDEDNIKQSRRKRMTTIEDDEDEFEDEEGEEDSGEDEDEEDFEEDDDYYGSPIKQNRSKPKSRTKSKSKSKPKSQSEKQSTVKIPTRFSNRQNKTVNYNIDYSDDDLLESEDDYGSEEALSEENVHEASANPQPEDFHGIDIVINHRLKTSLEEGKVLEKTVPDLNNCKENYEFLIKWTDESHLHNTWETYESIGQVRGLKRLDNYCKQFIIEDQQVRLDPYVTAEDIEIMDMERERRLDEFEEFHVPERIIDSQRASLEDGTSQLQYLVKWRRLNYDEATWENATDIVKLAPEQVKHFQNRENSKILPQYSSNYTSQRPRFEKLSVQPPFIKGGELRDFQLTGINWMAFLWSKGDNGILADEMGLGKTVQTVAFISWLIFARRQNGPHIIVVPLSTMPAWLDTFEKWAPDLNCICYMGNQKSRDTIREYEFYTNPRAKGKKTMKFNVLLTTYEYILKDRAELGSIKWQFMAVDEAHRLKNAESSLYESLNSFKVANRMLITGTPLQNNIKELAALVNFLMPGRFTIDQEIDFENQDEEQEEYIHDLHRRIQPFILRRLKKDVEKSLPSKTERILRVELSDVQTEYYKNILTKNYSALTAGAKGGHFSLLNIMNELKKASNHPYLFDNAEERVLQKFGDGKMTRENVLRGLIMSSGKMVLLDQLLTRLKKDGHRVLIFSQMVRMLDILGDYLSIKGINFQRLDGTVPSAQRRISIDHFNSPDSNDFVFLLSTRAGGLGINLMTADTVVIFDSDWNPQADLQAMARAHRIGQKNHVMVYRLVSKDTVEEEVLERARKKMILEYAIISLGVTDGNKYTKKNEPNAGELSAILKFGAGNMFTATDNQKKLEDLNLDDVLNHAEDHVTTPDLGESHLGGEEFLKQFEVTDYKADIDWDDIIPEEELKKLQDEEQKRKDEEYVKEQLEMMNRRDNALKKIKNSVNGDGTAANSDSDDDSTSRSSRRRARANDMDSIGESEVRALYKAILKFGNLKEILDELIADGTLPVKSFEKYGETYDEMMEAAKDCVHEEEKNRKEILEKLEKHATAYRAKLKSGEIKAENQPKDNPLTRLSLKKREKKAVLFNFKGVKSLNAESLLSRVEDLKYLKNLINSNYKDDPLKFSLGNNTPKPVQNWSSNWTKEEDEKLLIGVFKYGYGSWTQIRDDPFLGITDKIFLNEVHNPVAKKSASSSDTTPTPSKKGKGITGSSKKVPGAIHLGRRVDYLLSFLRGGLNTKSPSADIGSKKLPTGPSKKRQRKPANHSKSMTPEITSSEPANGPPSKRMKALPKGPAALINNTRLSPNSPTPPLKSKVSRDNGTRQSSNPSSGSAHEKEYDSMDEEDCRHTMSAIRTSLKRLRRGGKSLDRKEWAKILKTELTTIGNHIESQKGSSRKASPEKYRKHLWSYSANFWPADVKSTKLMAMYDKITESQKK

Turning to `Cc1cc(C)n(CC2CCCCN2C(=O)c2cnn(C)c2)n1` (stereo not given), the Percent Effect in test [1] was -5.83%; in [2], 8%; in [3], 1.34%; in the test on Trypanosoma cruzi, -5.22%; in [4], -2.22%; in test [5], 6.02%. Also, the Percent Effect in the test filed under Homo sapiens is 5.12%; in test [6] it was -0.526%; in test [7], 2.56%; in test [8], -0.708%.

For the compound `CCOc1ccc(Cl)c(C(=O)NCc2ccc(C(=O)NC)cc2)n1`, the Percent Effect in [1] was -5.52%; in test [2], 15.4%; in test [3], -5.92%; in the test with Trypanosoma cruzi, 4.79%; in [4], 4.92%; in test [5] it was 8.62%. In addition, the Percent Effect in the test filed under Homo sapiens came out at 9.74%; in test [6], 5.26%; in [7] it was 20.5%; in test [8] it was 0.666%.

Take `Cc1cc(C)n(CC2CCCCN2CCCS(N)(=O)=O)n1` (stereo not given): the Percent Effect is 1.22% in test [1]; 18.7% in test [2]; -2.13% in [3]; -2.01% in the test on Trypanosoma cruzi; 4.88% in test [4]; 12.8% in test [5]. The Percent Effect in the test filed under Homo sapiens was 8.38%; in test [6] it was -0.526%; in test [7], 7.69%; in [8] it was -8.39%.

As for `COc1ccc(CN2CCN(C(C)c3nc(C4CC4)no3)CC2)cc1` (stereo not given), the Percent Effect in test [1] is -1.5%; in test [2], 12.8%; in test [3], 2.49%; in the test on Trypanosoma cruzi, 3.29%; in test [4], -9.43%; in test [5], 7.76%. For the same compound, the Percent Effect in the test filed under Homo sapiens was 26.9%; in [6] it was 3.35%; in test [7], 10.8%; in test [8], -7.9%.

`CNC(=O)CN(C)c1nc(-c2ccncc2)nc2c1CCN(C(C)=O)C2`: the Percent Effect was -7.13% in [1]; 0% in [2]; 0.927% in test [3]; -1.07% with Trypanosoma cruzi; 2.45% in test [4]; 9.59% in test [5]. The Percent Effect was -4.34% in the test filed under Homo sapiens, 1.6% in [6], 7.32% in [7] and -3.67% in test [8].

Turning to `CN(Cc1nnc(-c2ccco2)o1)C1CCCN(c2cccnn2)C1` (stereo not given), the Percent Effect in test [1] is 2.65%; in test [2], 10.3%; in test [3] it was -14.4%; in the test on Trypanosoma cruzi it was -2.91%; in test [4], -0.82%; in test [5] it was 28.4%. Besides, the Percent Effect in the test listed under Homo sapiens turned out to be 30.2%; in test [6] it was 3.35%; in test [7], 8.43%; in test [8], 1.33%.

As to `CCN1C(=O)CCCC12CCCN(C(=O)c1conc1C)C2` (stereo not given), the Percent Effect in test [1] was -1.85%; in test [2] it was 3.9%; in [3], -5.23%; in the test with Trypanosoma cruzi it was -3.75%; in test [4], -0.457%; in test [5], 5.75%. For the same compound, the Percent Effect in the test listed under Homo sapiens is 14%; in test [6] it was -4.83%; in test [7], -5%; in test [8] it was -2.52%.

Regarding `COCCO[C@H]1CCN(C(=O)c2cc(C)on2)[C@H]1Cc1ccccc1`, the Percent Effect in test [1] is -2.31%; in test [2], 11.7%; in test [3], 3.34%; with Trypanosoma cruzi, -1.88%; in test [4] it was -0.913%; in test [5] it was 7.47%. Moreover, the Percent Effect in the test filed under Homo sapiens is 18.8%; in test [6], 7.73%; in test [7], 10%; in [8], -5.82%.

As to `Cc1nn(-c2ccccc2)cc1C(=O)N1CCCN2CCCC2C1` (stereo not given), the Percent Effect was -4.61% in [1]; 10.7% in test [2]; 5.72% in [3]; -0.201% with Trypanosoma cruzi; 0.887% in test [4]; 7.21% in [5]. Moreover, the Percent Effect in the test filed under Homo sapiens is 3.25%; in [6] it was 7.89%; in test [7], 12.8%; in test [8] it was -14.7%.

Regarding `CN1[C@H](Cn2cccn2)C[C@@H]2CN(C(=O)Cc3cccs3)CC[C@@H]21`, the Percent Effect in [1] is -4.49%; in test [2], 11.7%; in test [3], -0.662%; with Trypanosoma cruzi it was -3.56%; in [4] it was -1.83%; in [5], 9.53%. In addition, the Percent Effect in the test listed under Homo sapiens was 18.5%; in test [6], 6.76%; in [7] it was 0%; in test [8], -10.4%.

Consider `COc1ccc(CNCc2ccc(N3CCCCC3)nc2)cc1OC`, for which the Percent Effect is 0.873% in test [1]; 15.4% in test [2]; -8.85% in test [3]; 5.92% with Trypanosoma cruzi; 2.87% in test [4]; 8.62% in test [5]. The Percent Effect is 2.97% in the test listed under Homo sapiens, 8.13% in test [6], 25.3% in [7] and -9.53% in test [8].
